Assay outcomes (PubChem)
AddAB inh – growth inhibition of E. coli expressing H. pylori AddAB, primary screen, AddAB inhibitor project, absorbance | inhibition, % at 11.9 µM | 330,000 tested, 0.29% active | AID 435030, 2010; in the data active means inhibition above about 12%;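 further: 0% = vehicle wells of infected cells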
E coli growth-1 – E. coli growth inhibition, primary screen, OD600. 330,000 tested, 0.21% active. Escherichia coli growth, 23 h; hits give low values. OD600 absorbance (test concentration not listed);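 active means OD600 absorbance below the run mean of sample wells minus 3.6 SD, in any replicate, cut at about 0.56 in these data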
AI-2 QS modul – Vibrio harveyi AI-2 quorum sensing modulators, primary screen, JMH597 strain, luminescence/OD600 ratio | activity change, % at 7.5 µM | AID 2094, 2009 | 300,000 tested, 0.4% active | Vibrio harveyi JMH597 AI-2 luminescence/OD600 ratio, 9 h; hits give low values; strain lacks LuxN and CqsS sensors; 0 = neutral-control median; in the data active means activity change below about -75%, passing the limit was not always enough; inconclusive means no clear call, values can overlap the other calls;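 further: luminescence divided by OD600 gain over 9 h not by final OD600 alone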
E coli growth-2 – E. coli V3065 growth inhibition, primary screen, counter-screen for AddAB inhibitor project, absorbance, OD600; AID 449728, 2010; 18 h; inhibition, % at 11.9 µM; 330,000 tested, 0.27% active;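 active means inhibition above the campaign's mean inhibition across all tested compounds plus 3 SD, cut at about 9.9% in these data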;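 further: uninfected addAB+ strain grown without phage in ampicillin broth; 0% = DMSO wells and 100% = ciprofloxacin 0.95 µg/ml wells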
Tat transport – E. coli Tat export inhibitors, primary screen, MC4100, TorA-mCherry reporter, fluorescence, single point; inhibition, % at 10 µM; 340,000 tested, 0.036% active;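 active means mean replicate inhibition at least 50% and at least half of replicates individually reaching 50%; inconclusive means only one of the two criteria met; inactive means neither criterion met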;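 further: exported cargo escapes ClpAP degradation while cytoplasmic cargo is degraded and loses fluorescence; 0% = median of neutral control wells and 100% = median of NaSCN control wells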
phage Ecoli inh – growth loss of phage-infected E. coli, primary screen, RecBCD inhibitor project, absorbance, with phage, HTS | inhibition, % at 11.9 µM | 360,000 tested, 0.26% active; in the data active means inhibition above about 11%
JMH597 growth rt – Vibrio harveyi growth inhibition, confirmation, counter-screen for AI-2 quorum sensing project, JMH597 strain, OD600 absorbance; shares compounds with AI-2 QS modul; 9 h; lacks LuxN and CqsS sensors; growth inhibition, % at 7.5 µM; 750 tested, 1% active; AID 2726, 2010;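 active means every replicate shows growth inhibition above 50%; inconclusive means at least half, but not all, replicates pass that cutoff; inactive means fewer than half of replicates pass it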
BB721 const-QS lum – luminescence inhibition in constitutive-on V. harveyi, confirmation, counter-screen for LuxS inhibitor project, strain BB721, luminescence readout | shares compounds with AI-2 QS modul | Vibrio harveyi BB721 luminescence, 9 h | inhibition, % at 7.5 µM | 750 tested, 95% active | AID 2727, 2010;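 active means inhibition above about 80% in every replicate, not just on average, limit read from the data; inconclusive means at least half of replicates past the limit, but not all; inactive means fewer than half of replicates past the limit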
BB721 growth rt – growth inhibition of V. harveyi BB721, confirmation, cytotoxicity control for AI-2 quorum sensing inhibitors, strain BB721, absorbance OD600. shares compounds with AI-2 QS modul. Vibrio harveyi BB721 growth, 9 h. growth inhibition, % at 7.5 µM. 750 tested, 3% active. AID 2728, 2010;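 active means every replicate shows growth inhibition above 50%; inconclusive means at least half but not all replicates above 50% inhibition; inactive means under half of replicates above 50% inhibition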
AI-2 QS JMH597 – Vibrio harveyi AI-2 signaling luminescence modulation – JMH597 strain, confirmation; Vibrio harveyi JMH597 AI-2 quorum sensing luminescence, 9 h; luxN and CqsS knockout, AI-2 only; inhibition, % at 7.5 µM; 750 tested, 97% active; shares compounds with AI-2 QS modul;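 active means every replicate shows more than 75% inhibition of signal versus neutral control wells; inconclusive means half to three quarters of replicates exceed 75% inhibition; inactive means fewer than half of replicates exceed 75% inhibition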
* = called active by the depositor. Sampled rows, rich in hits. Any-hit rate of the full collection: about 0.79%.

Results for CCSc1nsc(NC(=O)Nc2ccc(F)cc2F)n1 ?
AddAB inh: 11; E coli growth-1: 0.57; AI-2 QS modul: inconclusive; E coli growth-2: 10; Tat transport: -11; JMH597 growth rt: 82*; BB721 const-QS lum: 94*; BB721 growth rt: inconclusive; AI-2 QS JMH597: 99*

Results for O=C(COC(=O)c1ccc(Br)o1)Nc1ccc(S(=O)(=O)N2CCCC2)cc1 ?
AddAB inh: -1; E coli growth-1: 0.68; AI-2 QS modul: -94*; E coli growth-2: 0; Tat transport: -1; phage Ecoli inh: 1; JMH597 growth rt: 0; BB721 const-QS lum: 99*; BB721 growth rt: -4; AI-2 QS JMH597: 100*

What do the screens show for `O=C(/C=C/c1ccccc1)NNc1ccc(Cl)cc1`?
AddAB inh: 1; E coli growth-1: 0.68; AI-2 QS modul: -97*; E coli growth-2: 0; Tat transport: 8; phage Ecoli inh: -3; JMH597 growth rt: 32; BB721 const-QS lum: 100*; BB721 growth rt: inconclusive; AI-2 QS JMH597: 100*

What do the screens show for `Cc1cccc(N=NC(=CO)C(=O)c2ccc(Br)cc2)c1`?
E coli growth-1: 0.73

How did Cc1sc2ncnc(N/N=C/c3cccc(O)c3)c2c1C do in these assays?
AddAB inh: 1; AI-2 QS modul: 15; E coli growth-2: 1; Tat transport: 2; phage Ecoli inh: 2

What do the screens show for `Cc1ncn(-c2ccc(C(=O)Oc3ccccc3)cn2)n1`?
AddAB inh: 0; E coli growth-1: 0.67; AI-2 QS modul: -87*; E coli growth-2: 1; Tat transport: -4; phage Ecoli inh: 3; JMH597 growth rt: 19; BB721 const-QS lum: 93*; BB721 growth rt: 1; AI-2 QS JMH597: 96*

What do the screens show for `Clc1cccc(OCc2nc(-c3ccncc3)no2)c1`?
AddAB inh: 2; E coli growth-1: 0.69; AI-2 QS modul: -88*; E coli growth-2: 1; Tat transport: -1; phage Ecoli inh: 4; JMH597 growth rt: 10; BB721 const-QS lum: 96*; BB721 growth rt: -11; AI-2 QS JMH597: 97*

What do the screens show for `Cc1nc(-c2cccnc2)sc1C(=O)Nc1cccc(C(F)(F)F)c1`?
AddAB inh: 3; E coli growth-1: 0.64; AI-2 QS modul: -86*; E coli growth-2: 0; Tat transport: 1; phage Ecoli inh: 3; JMH597 growth rt: -15; BB721 const-QS lum: 85*; BB721 growth rt: 10; AI-2 QS JMH597: 89*

What do the screens show for `COC(=O)/C=C/C(=O)Nc1cccc(C(F)(F)F)c1`?
AddAB inh: 2; E coli growth-1: 0.66; AI-2 QS modul: -89*; E coli growth-2: 2; Tat transport: 11; phage Ecoli inh: 1; JMH597 growth rt: 9; BB721 const-QS lum: 87*; BB721 growth rt: 34; AI-2 QS JMH597: 87*

How did COc1ccc(CNC(=S)Nc2cccc(Cl)c2)cc1 do in these assays?
AddAB inh: 5; E coli growth-1: 0.67; AI-2 QS modul: -84*; E coli growth-2: 1; phage Ecoli inh: 5; JMH597 growth rt: 0; BB721 const-QS lum: 95*; BB721 growth rt: 7; AI-2 QS JMH597: 95*

What do the screens show for `Cc1cccc(NC(=O)NCc2ccc3c(c2)OCO3)c1`?
AddAB inh: -2; AI-2 QS modul: -87*; E coli growth-2: 2; Tat transport: -4; phage Ecoli inh: 2; JMH597 growth rt: -15; BB721 const-QS lum: 96*; BB721 growth rt: 12; AI-2 QS JMH597: 96*

Results for CCOC(=O)Oc1ccc2c(=O)c(Oc3cccc(C)c3)coc2c1 ?
AddAB inh: 1; E coli growth-1: 0.69; AI-2 QS modul: -85*; E coli growth-2: -2; Tat transport: -14; phage Ecoli inh: 1; JMH597 growth rt: 75*; BB721 const-QS lum: 97*; BB721 growth rt: inconclusive; AI-2 QS JMH597: 97*

What do the screens show for `Clc1ccc2oc(SCc3cccnc3)nc2c1`?
AddAB inh: 2; E coli growth-1: 0.65; AI-2 QS modul: -81*; E coli growth-2: 2; Tat transport: -5; phage Ecoli inh: 2; JMH597 growth rt: 1; BB721 const-QS lum: 97*; BB721 growth rt: 15; AI-2 QS JMH597: 96*

What do the screens show for `O=C1C=C(c2ccc(O)cc2)CC(c2ccc(Cl)cc2)C1` (configuration not stated)?
E coli growth-1: 0.67

How did CCCOc1ccc(C=NNC(=O)CN2CCCCC2)cc1 do in these assays?
E coli growth-1: 0.61

Results for Cc1cc(NS(=O)(=O)c2ccc(NC(=O)COc3ccc(Cl)cc3)cc2)no1 ?
AddAB inh: 0; E coli growth-1: 0.72; AI-2 QS modul: -87*; E coli growth-2: 4; Tat transport: 1; phage Ecoli inh: 4; JMH597 growth rt: 16; BB721 const-QS lum: 93*; BB721 growth rt: 14; AI-2 QS JMH597: 91*

How did Cc1cn([C@H]2C[C@H](O)[C@@H](COS(=O)(=O)O)O2)c(=O)[nH]c1=O do in these assays?
AddAB inh: 1; E coli growth-2: 0; Tat transport: -8; phage Ecoli inh: 0

How did Cn1c(=S)oc2ccccc21 do in these assays?
AddAB inh: 2; E coli growth-1: 0.62; AI-2 QS modul: 19; E coli growth-2: 2; Tat transport: 0; phage Ecoli inh: 0

What do the screens show for `CCOC(=O)c1c(N=CN(C)C)sc(C)c1C`?
E coli growth-1: 0.64

How did CN(C)c1cc[n+](CC(=O)Nc2ccc(Cl)c([N+](=O)[O-])c2)cc1 do in these assays?
AddAB inh: 0; E coli growth-1: 0.73; AI-2 QS modul: -87*; E coli growth-2: 2; Tat transport: 7; phage Ecoli inh: 5; JMH597 growth rt: 4; BB721 const-QS lum: 96*; BB721 growth rt: -5; AI-2 QS JMH597: 97*
